IL1B cytotox: toxic to HUVEC cells under IL-1B stimulation. HUVEC cell count loss, Hoechst imaging, IL-1B stimulated. cell count reduction, % at 2 µM. 94,000 tested, 0.41% active;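 active = cell count reduction more than 3 SD above the screen-wide mean, cut at about 70% in these data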
NFkB transloc pot: enhances IL-1B driven NFkB nuclear translocation; HUVEC IL-1B NFkB p65 nuclear translocation imaging; activation, % at 2 µM; 94,000 tested, 0.3% active; AID 819;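 active = activation above 40%, about the mean plus 3 SD, also judged a hit on visual image review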;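 also: percent activation is computed from the nuclear over cytoplasmic p65 intensity ratio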
NFkB transloc inh: blocks IL-1B driven NFkB nuclear translocation in HUVEC cells; inhibition, % at 2 µM; 94,000 tested, 0.43% active; AID 796; HUVEC IL-1B NFkB p65 nuclear translocation imaging;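 active = inhibition above about 30% together with a positive call from visual inspection of the well image, limit read from the data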;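 also: nuclear over cytoplasmic p65 intensity ratio measured by imaging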
Cav3 T inh: human Cav3.2 channel inhibition, primary screen; Cav3.2-expressing cells, Fluo-4 calcium fluorescence FDSS; active compounds read low; O95180; B-score at 10 µM; 100,000 tested, 4% active;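 active = single-dose well whose peak fluorescence ratio is a statistical outlier from its plate by either plate-standardised score or position-corrected B-score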
Large screens that a line does not name were inactive. Shown are actives, neighbours in structure and some others; about 4.4% of the full set was active somewhere.

CCc1ccc(/C=N/NC(=O)c2cc(-c3ccccc3OC)nc3ccccc23)s1	none
CC(=O)n1nc(-c2ccccc2)nc1NCc1ccc(F)cc1	Cav3 T inh -4.6
CCOC(=O)/C=C1\SCC(=O)N1CC(O)CN1C(=O)CS/C1=C\C(=O)OCC	none
Cc1cc(C)n(-c2cc(N3CCN(C(=O)c4cccc(F)c4)CC3)ccc2[N+](=O)[O-])n1	none (no result: IL1B cytotox, NFkB transloc pot, NFkB transloc inh)
CC1COc2c(N3CCN(C)CC3)c(F)cc3c(=O)c(C(=O)O)cn1c23 (stereo not drawn)	none (no result: IL1B cytotox, NFkB transloc pot, NFkB transloc inh)
CCn1c(N)c(C(=O)NCCCOC)sc1=S	none (no result: Cav3 T inh)
CC(C)N1CC=C2C(C#N)=C(N)C(C#N)(C#N)[C@H](c3ccoc3)[C@H]2C1	Cav3 T inh -4.6
CCOC(=O)c1cnc2cc(C)nn2c1-c1ccccc1	none
Cc1cc(=O)n(CC(C)O)c(O)c1C#N (stereo not drawn)	IL1B cytotox 89, NFkB transloc inh 99
CC1=C(C(=O)OCCOc2ccccc2)C(c2ccc(C)o2)C2=C(CC(C)(C)CC2=O)N1 (stereo not drawn)	Cav3 T inh -7.15
Fc1ccc(Cn2cnc3ccccc32)cc1	none
CCn1c(=O)n(CC)c2cc([N+](=O)[O-])ccc21	none
CC(=O)SCC(Cc1ccccc1)C(=O)NCC(=O)OCc1ccccc1 (stereo not drawn)	Cav3 T inh -5.21 (no result: IL1B cytotox, NFkB transloc pot, NFkB transloc inh)
CCCCCCNC(=O)n1cc(F)c(=O)[nH]c1=O	none (no result: IL1B cytotox, NFkB transloc pot, NFkB transloc inh)
Cc1cc(C)n(-c2nnc(C)n2/N=C/c2cc(Br)ccc2OCc2ccccc2)n1	Cav3 T inh -6.9
COc1ccc(S(=O)(=O)NCCSc2ccc(C)cc2)cc1OC	none
COC(=O)c1ccccc1NC(=O)CN(C)S(=O)(=O)c1cc(C)ccc1OC	none
CCCC(C(=O)NCc1ccccc1)N(C(=O)Cn1nnc(-c2cccs2)n1)c1ccc2c(c1)OCCO2 (stereo not drawn)	none
CCn1ncc(Br)c1C(=O)Nc1nccs1	none
COC(=O)c1c(NS(=O)(=O)Cc2ccccc2)sc2c1CCCC2	none
C=CCOC(=O)/C(=C\c1cccc2ccccc12)NC(=O)c1ccccc1	Cav3 T inh -5.2
CCOC(=O)c1c(N2C(=O)Nc3cc(Cl)c(Cl)cc3N2O)sc2c1CCCCC2	Cav3 T inh -3.9
O=S(=O)(NCCCCCNS(=O)(=O)c1ccccc1)c1ccccc1	none
COc1ccc(C(=O)CN2C(=O)c3ccccc3C2=O)c(OC)c1C	Cav3 T inh -5.2
COc1ccccc1CNC(=O)C(=O)NCC1OCCN1S(=O)(=O)c1ccc2c(c1)OCCO2 (stereo not drawn)	none (no result: IL1B cytotox, NFkB transloc pot, NFkB transloc inh)
Cc1ccc(C(C(=O)NC2CCCCC2)N(Cc2ccco2)C(=O)Cn2cnc3ccccc32)cc1 (stereo not drawn)	Cav3 T inh -5.1
CCOC(=O)/C(=C/c1c2ccccc2cc2ccccc12)NC(=O)c1ccccc1	IL1B cytotox 92
COc1ccc(C2(CNC(=O)Cc3ccc(OC)c(OC)c3)CCOCC2)cc1	none
COc1cc(NS(C)(=O)=O)c(OC)cc1NC(=O)c1cccc(F)c1	none
Cc1nnc(SCCn2c(N(C)Cc3ccccc3)nc3c2c(=O)[nH]c(=O)n3C)s1	none
O=C(CC1C(=O)N(c2ccccc2)C(=O)N1C1CCCCC1)Nc1ccccc1 (stereo not drawn)	none
COc1ccc(-c2nnc(SCC(=O)N(Cc3ccccc3)C(C)(C)C)o2)cc1OC	Cav3 T inh -7.1
O=S(=O)(Nc1nc2ccccc2nc1Nc1ccc2c(c1)OCCO2)c1cccs1	Cav3 T inh -3.76 (no result: IL1B cytotox, NFkB transloc pot, NFkB transloc inh)
Cc1ccc(SCCNS(=O)(=O)c2ccc(F)cc2)cc1	Cav3 T inh -8.68
Cc1ccc(-c2nnc(SCC(=O)Nc3nc4c(s3)CCCC4)n2C)cc1	none
CCc1ccc(/C=N/NC(=O)c2cc(C3CC3)nc3ccc(Br)cc23)s1	Cav3 T inh -5.2
Cc1ccc(S(=O)(=O)N2CCC(C(=O)OCC(=O)N3CCc4ccccc43)CC2)cc1	none
CC(=O)Nc1ccc(SC[C@H](c2ccccc2)N2CCN(CCc3ccccc3)CCC2=O)cc1	none (no result: IL1B cytotox, NFkB transloc pot, NFkB transloc inh)
Cc1[nH]n2c(=O)c3c(nc2c1-c1ccccc1)CCC3	none
Cc1ccc(CCNC(=O)Cn2cccc2)cc1	IL1B cytotox 88, NFkB transloc inh 98
CC(=O)Nc1ccc(C(=O)OCC(=O)N(Cc2ccccc2)C(C)(C)C)cc1	none
CCN(CC)C(=O)c1[nH]cnc1C(=O)N[C@@H](Cc1ccccc1)C(=O)OCc1ccccc1	none (no result: IL1B cytotox, NFkB transloc pot, NFkB transloc inh)
FC(F)(F)c1cc(CCN2C(=S)NC[C@@H]2CC2CCCCC2)cc(C(F)(F)F)c1	none (no result: IL1B cytotox, NFkB transloc pot, NFkB transloc inh)

Assay outcomes from PubChem.
